The source of these data is PubChem BioAssay (NCI).

Assay [1] in a line: NCI Yeast Anticancer Drug Screen. Data for the rad50 strain (AID 155).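 Also: 0% = growth of vehicle-only cultures of the same strain.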 The following applies: S. cerevisiae rad50 strain growth inhibition, stronger effect = higher value. The gist of the method:
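A DNA repair-deficient yeast mutant serves as the test organism; compound-induced growth inhibition is calculated against vehicle-treated cells.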

A short description of assay [2]: NCI Yeast Anticancer Drug Screen. Data for the mec2-1 strain (AID 157). To be noted: S. cerevisiae mec2-1 strain, stronger effect = higher value. The gist of the method:
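Growth inhibition is read against vehicle-treated controls after compound exposure of the mec2-1 yeast strain, which is defective in DNA damage repair or cell cycle control.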

Assay [3] is described as follows: NCI Yeast Anticancer Drug Screen. Data for the sgs1 mgt1 strain (AID 161).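 Also: 0% = growth of cultures given vehicle only.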 The following applies: S. cerevisiae sgs1 mgt1 strain, stronger effect = higher value. The method in brief: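 Compounds are added to genetically altered yeast, and growth is compared with cultures given vehicle alone to give percent inhibition.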
A short description of assay [4]: NCI Yeast Anticancer Drug Screen. Data for the cln2 rad14 strain (AID 165).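 Also: 0% = growth equal to vehicle treated cultures.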 To be noted: S. cerevisiae cln2 rad14 strain, stronger effect = higher value. The gist of the method:
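Growth inhibition, relative to vehicle-treated controls, is the read-out. The test organism is a yeast strain with defined genetic alterations, cln2 rad14.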

A short description of assay [5]: NCI Yeast Anticancer Drug Screen. Data for the bub3 strain (AID 167). The following applies: S. cerevisiae bub3 mutant strain, stronger effect = higher value. The gist of the method:
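Inhibition values come from growth of compound-treated mutant yeast normalised to vehicle-treated controls.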

Assay [6] is described as follows: NCI Yeast Anticancer Drug Screen. Data for the mlh1 rad18 strain (AID 175). The following applies: S. cerevisiae mlh1 rad18 strain growth inhibition, stronger effect = higher value. The method in brief:
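Cells of a genetically altered yeast strain, deficient in DNA damage repair, were treated with compound. Their growth was then compared with that of vehicle-treated cultures to give inhibition.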

[7] abbreviates: at 5.0 µM (retest, dose inferred, filed as 0.5).
The mark [8] stands for this setting: at 50.0 µM (retest, dose inferred, filed as 5.0).

About 79,000 compounds went through this panel and 15% of them were active in at least one assay; those are over-represented in the sample as a whole. Values without a mark were called inactive. Active and inactive are the calls of the source. Rule as the data show it: active = growth inhibition above about 70%; inactive = the rest.

On to `COc1c(Cl)[c]([Hg][O]C(C)=O)c(NCC(C)=O)c(OC)[c]1[Hg][O]C(C)=O`, for which the growth inhibition in assay [1] (setting [7]) is 80% (active); in assay [1] (setting [8]), 94% (active); in assay [1] (at 50.0 µM), 87.3% (active); in assay [2] (setting [7]) it was 99% (active); in assay [2] (setting [8]), 94% (active); in assay [2] (at 50.0 µM), 90.5% (active). Besides, the growth inhibition in assay [3] (setting [7]) was 99% (active); in assay [3] (setting [8]), 95% (active); in assay [3] (at 50.0 µM), 90.8% (active); in assay [4] (setting [7]), 35%; in assay [4] (setting [8]), 95% (active); in assay [4] (at 50.0 µM), 89.4% (active). In addition, the growth inhibition in assay [5] (setting [7]) was 99% (active); in assay [5] (setting [8]), 94% (active); in assay [5] (at 50.0 µM), 89.4% (active); in assay [6] (setting [7]) it was 95% (active); in assay [6] (setting [8]) it was 94% (active); in assay [6] (at 50.0 µM) it was 86.4% (active).

`CCN(CC)C(=S)[S-].CCN(CC)C(=S)[S-].O=C(O)CC([S-])C(=O)O.[Fe+3]` (configuration not stated): the growth inhibition in assay [1] (setting [7]) was 4%; in assay [1] (setting [8]), 98% (active); in assay [1] (at 50.0 µM) it was 61.8%; in assay [2] (setting [7]), 9%; in assay [2] (setting [8]), 99% (active); in assay [2] (at 50.0 µM), 55.8%. Moreover, the growth inhibition in assay [3] (setting [7]) was 35%; in assay [3] (setting [8]), 99% (active); in assay [3] (at 50.0 µM), 76.8% (active); in assay [4] (setting [7]) it was 30%; in assay [4] (setting [8]), 98% (active); in assay [4] (at 50.0 µM), 43.8%. Also, the growth inhibition in assay [5] (setting [7]) was -1%; in assay [5] (setting [8]), 98% (active); in assay [5] (at 50.0 µM) it was 45.7%; in assay [6] (setting [7]), 38%; in assay [6] (setting [8]), 98% (active); in assay [6] (at 50.0 µM), 87.2% (active).

Regarding `Clc1ccccc1C#[C][Hg][C]#Cc1ccccc1Cl`, the growth inhibition was 3% in assay [1] (setting [7]); 34% in assay [1] (setting [8]); 0.25% in assay [1] (at 50.0 µM); 3% in assay [2] (setting [7]); 94% (active) in assay [2] (setting [8]); 5.95% in assay [2] (at 50.0 µM). Besides, the growth inhibition in assay [3] (setting [7]) was 4%; in assay [3] (setting [8]) it was 95% (active); in assay [3] (at 50.0 µM), 19.9%; in assay [4] (setting [7]), 1%; in assay [4] (setting [8]) it was 29%; in assay [4] (at 50.0 µM), -4.95%. Besides, the growth inhibition in assay [5] (setting [7]) is -3%; in assay [5] (setting [8]), 92% (active); in assay [5] (at 50.0 µM), -9.2%; in assay [6] (setting [7]) it was 5%; in assay [6] (setting [8]), 76% (active); in assay [6] (at 50.0 µM), 19.4%.

`ClCCN(CCCl)CCN1c2ccc3ccccc3c2Sc2ccc3ccccc3c21`: the growth inhibition in assay [1] (setting [7]) is -3%; in assay [1] (setting [8]), 2%; in assay [1] (at 50.0 µM) it was 32.7%; in assay [2] (setting [7]) it was 0%; in assay [2] (setting [8]) it was 37%; in assay [2] (at 50.0 µM), 16.5%. Besides, the growth inhibition in assay [3] (setting [7]) was -13%; in assay [3] (setting [8]) it was 61%; in assay [3] (at 50.0 µM), 85% (active); in assay [4] (setting [7]), 2%; in assay [4] (setting [8]), 1%; in assay [4] (at 50.0 µM) it was -19.2%. In addition, the growth inhibition is 1% in assay [5] (setting [7]); 79% (active) in assay [5] (setting [8]); 20.8% in assay [5] (at 50.0 µM); -1% in assay [6] (setting [7]); 53% in assay [6] (setting [8]); 67.9% in assay [6] (at 50.0 µM).

Take `CC1CC[N-]C(C)C1.CN(C)C=O.[Cl][Pt][Cl]` (configuration not stated): the growth inhibition is 33% in assay [1] (setting [7]); 100% (active) in assay [1] (setting [8]); 80.7% (active) in assay [1] (at 50.0 µM); 42% in assay [2] (setting [7]); 100% (active) in assay [2] (setting [8]); 92.2% (active) in assay [2] (at 50.0 µM). Moreover, the growth inhibition is 66% in assay [3] (setting [7]); 100% (active) in assay [3] (setting [8]); 89.8% (active) in assay [3] (at 50.0 µM); 61% in assay [4] (setting [7]); 100% (active) in assay [4] (setting [8]); 49% in assay [4] (at 50.0 µM). The growth inhibition in assay [5] (setting [7]) is 73% (active); in assay [5] (setting [8]) it was 100% (active); in assay [5] (at 50.0 µM), 89.4% (active); in assay [6] (setting [7]) it was 25%; in assay [6] (setting [8]) it was 99% (active); in assay [6] (at 50.0 µM) it was 89.8% (active).

Turning to `CC(=O)Oc1ccc(/C=C/[N+](=O)[O-])cc1`, the growth inhibition in assay [1] (setting [7]) was 27%; in assay [1] (setting [8]), 95% (active); in assay [1] (at 50.0 µM) it was 98.9% (active); in assay [2] (setting [7]) it was 6%; in assay [2] (setting [8]), 99% (active); in assay [2] (at 50.0 µM), 99.5% (active). Also, the growth inhibition in assay [3] (setting [7]) is 12%; in assay [3] (setting [8]) it was 99% (active); in assay [3] (at 50.0 µM), 93.1% (active); in assay [4] (setting [7]), -2%; in assay [4] (setting [8]), 82% (active); in assay [4] (at 50.0 µM) it was 82% (active). The growth inhibition in assay [5] (setting [7]) was 5%; in assay [5] (setting [8]) it was 99% (active); in assay [5] (at 50.0 µM), 99.4% (active); in assay [6] (setting [7]), 12%; in assay [6] (setting [8]) it was 98% (active); in assay [6] (at 50.0 µM), 98.3% (active).

As to `C[C@@H](O)[C@H]1/C=C/C=C\C(=O)O[C@@H]2C[C@H]3O[C@@H]4[C@@H]5OC5(C)CCC4(COC(=O)[C@H]4O[C@]4(C)[C@@H](O)CO1)[C@]2(C)[C@]31CO1` (some centres not stated), the growth inhibition in assay [1] (setting [7]) was 26%; in assay [1] (setting [8]) it was 95% (active); in assay [1] (at 50.0 µM), 91.4% (active); in assay [2] (setting [7]), 24%; in assay [2] (setting [8]) it was 87% (active); in assay [2] (at 50.0 µM), 92.5% (active). Also, the growth inhibition in assay [3] (setting [7]) is 44%; in assay [3] (setting [8]), 96% (active); in assay [3] (at 50.0 µM), 92% (active); in assay [4] (setting [7]), 42%; in assay [4] (setting [8]), 96% (active); in assay [4] (at 50.0 µM), 90.4% (active). Also, the growth inhibition in assay [5] (setting [7]) was 31%; in assay [5] (setting [8]) it was 93% (active); in assay [5] (at 50.0 µM) it was 91% (active); in assay [6] (setting [7]), 28%; in assay [6] (setting [8]), 97% (active); in assay [6] (at 50.0 µM), 90.2% (active).

Regarding `CC1=NNC(=O)C1(Br)Br`, the growth inhibition in assay [1] (setting [7]) is -2%; in assay [1] (setting [8]), 21%; in assay [1] (at 50.0 µM), 8.7%; in assay [2] (setting [7]), -3%; in assay [2] (setting [8]), 9%; in assay [2] (at 50.0 µM), 11.9%. The growth inhibition in assay [3] (setting [7]) was 2%; in assay [3] (setting [8]), 16%; in assay [3] (at 50.0 µM), 14.2%; in assay [4] (setting [7]), 13%; in assay [4] (setting [8]), 31%; in assay [4] (at 50.0 µM), 69.6%. Moreover, the growth inhibition is 1% in assay [5] (setting [7]); 75% (active) in assay [5] (setting [8]); 43.1% in assay [5] (at 50.0 µM); -13% in assay [6] (setting [7]); -2% in assay [6] (setting [8]); -23.8% in assay [6] (at 50.0 µM).

Consider `ClCC[Se](Cl)(Cl)c1ccccc1`, for which the growth inhibition in assay [1] (setting [7]) is 33%; in assay [1] (setting [8]), 75% (active); in assay [1] (at 50.0 µM) it was 42.9%; in assay [2] (setting [7]), 19%; in assay [2] (setting [8]), 20%; in assay [2] (at 50.0 µM) it was 55.6%. The growth inhibition in assay [3] (setting [7]) is 29%; in assay [3] (setting [8]), 48%; in assay [3] (at 50.0 µM) it was 72% (active); in assay [4] (setting [7]), 25%; in assay [4] (setting [8]) it was 44%; in assay [4] (at 50.0 µM), 60.5%. Further, the growth inhibition in assay [5] (setting [7]) was 6%; in assay [5] (setting [8]), 46%; in assay [5] (at 50.0 µM) it was 53.2%; in assay [6] (setting [7]), 33%; in assay [6] (setting [8]), 68%; in assay [6] (at 50.0 µM), 86.2% (active).
